# Assay results reported in PubChem BioAssay (NCATS).
# Results filed as inconclusive are left out. The source made the active and inactive calls. The call rests on the fitted dose curve; in most records, active means well fitted curve in the direction sought with a large enough effect; inconclusive means small, poorly fitted or top-dose-only effect, or another doubt; inactive means no such curve, though single readings can be large or run the other way.
# Biological target: Protein phosphatase 1D (Homo sapiens) (UniProt O15297)
# Sequence (O15297 whole entry, looked up): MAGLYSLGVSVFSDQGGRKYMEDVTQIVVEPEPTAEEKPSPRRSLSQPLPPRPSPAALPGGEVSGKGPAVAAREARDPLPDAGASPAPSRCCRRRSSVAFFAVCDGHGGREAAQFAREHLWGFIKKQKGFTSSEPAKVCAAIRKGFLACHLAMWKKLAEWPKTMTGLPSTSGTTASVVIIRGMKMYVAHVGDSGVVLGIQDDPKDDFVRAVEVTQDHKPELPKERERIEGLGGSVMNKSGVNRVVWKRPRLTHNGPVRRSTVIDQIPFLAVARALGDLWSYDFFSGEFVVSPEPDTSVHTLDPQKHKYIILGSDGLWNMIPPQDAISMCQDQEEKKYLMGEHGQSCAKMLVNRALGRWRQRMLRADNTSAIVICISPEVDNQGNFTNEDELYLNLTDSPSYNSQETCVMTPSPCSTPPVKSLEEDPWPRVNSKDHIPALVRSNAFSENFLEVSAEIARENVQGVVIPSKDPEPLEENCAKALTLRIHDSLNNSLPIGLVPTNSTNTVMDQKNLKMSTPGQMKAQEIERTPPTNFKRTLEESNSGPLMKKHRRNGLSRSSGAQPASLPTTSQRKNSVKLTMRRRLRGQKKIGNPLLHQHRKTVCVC
# Experiment: Rhodamine-PBP qHTS Assay for Modulators of WT P53-Induced Phosphatase 1 (WIP1) (AID 1347425); further: % of control where 0% means no effect
# Conditions: recombinant WIP1, Rhodamine-PBP phosphate fluorescence, real-time; series mostly up to 57.5 µM; activity change, negative = inhibition: at the top concentration
# Method in brief: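 Steps: enzyme with Rh-PBP sensor and compounds, room-temperature incubation of 1 hr, baseline read, addition of VEPPL-pS-QETFS (10 uM final), kinetic fluorescence reads at 525/598 nm. Activity equals final minus baseline signal.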
row,SMILES,"activity change, negative = inhibition"
1,CN(C)CC/C=C1\c2ccccc2Sc2ccc(Cl)cc21,37.7% (inactive)
2,CCOc1ccc(Cc2nccc3cc(OCC)c(OCC)cc23)cc1OCC,37.6% (inactive)
3,C#C[C@]1(OC(C)=O)CC[C@H]2[C@@H]3CCC4=C[C@@H](OC(C)=O)CC[C@@H]4[C@H]3CC[C@@]21C,-17% (inactive)
4,COC1=CC(=O)C[C@@H](C)[C@]12Oc1c(Cl)c(OC)cc(OC)c1C2=O,5.48% (inactive)
5,C[C@]12CCC(=O)C=C1[C@@H]1C[C@@H]1[C@H]1[C@@H]3[C@@H]4C[C@@H]4[C@@]4(CCC(=O)O4)[C@@]3(C)CC[C@@H]12,17.8% (inactive)
6,CC(C)NC[C@@H](O)COc1cccc2ccccc12,-8.15% (inactive)
7,C=C(CC)C(=O)c1ccc(OCC(=O)O)c(Cl)c1Cl,-11.8% (inactive)
8,Cc1cc2c(cc1CC(=O)c1sccc1S(=O)(=O)Nc1onc(C)c1Cl)OCO2,-24.8% (inactive)
9,C[C@]12CC[C@H]3[C@@H](CCC4=CC(=O)CC[C@@]43C)[C@@H]1CC[C@@H]2C(=O)CO,14.1% (inactive)
10,C[C@H]1C[C@H]2[C@@H]3CCC4=CC(=O)C=C[C@]4(C)[C@@]3(Cl)[C@@H](O)C[C@]2(C)[C@@]1(O)C(=O)CO,2.32% (inactive)
11,CC(=O)Oc1ccc2c(c1)CC[C@@H]1[C@@H]2CC[C@]2(C)[C@@H](O)CC[C@@H]12,-13.6% (inactive)
12,CCN(CC)CCOc1ccc(C(O)(Cc2ccc(Cl)cc2)c2ccc(C)cc2)cc1 (configuration not stated),33.8% (inactive)
13,CCCCCCCCCCCCCCCC[N+](C)(C)CC,9.42% (inactive)
14,NC(=NCCCCCCN=C(N)/N=C(\N)Nc1ccc(Cl)cc1)/N=C(\N)Nc1ccc(Cl)cc1,18.6% (inactive)
15,CC(O)C(=O)O (configuration not stated),-4.99% (inactive)
16,CCCOC(C(=O)OC1CCN(C)CC1)(c1ccccc1)c1ccccc1,25.7% (inactive)
17,C[C@]12CC[C@@H]3c4ccc(O)cc4CC[C@H]3[C@@H]1C[C@@H](O)[C@@H]2O,4.7% (inactive)
18,Nc1ccc(C(=O)Nc2ccccc2N)cc1,-7.03% (inactive)
19,CC(C)(C)CC(C)(C)c1ccc(OCCOCC[N+](C)(C)Cc2ccccc2)cc1,26% (inactive)

row,SMILES,"activity change, negative = inhibition"
1,O=C(O)CCCCC(=O)O,4.7% (inactive)
2,CCCCCCCCCCOCC(O)CN (configuration not stated),19.4% (inactive)
3,CC(=O)OCC(=O)[C@@]1(OC(C)=O)[C@@H](C)C[C@H]2[C@@H]3C[C@H](F)C4=CC(=O)C=C[C@]4(C)[C@@]3(F)[C@@H](O)C[C@@]21C,15.3% (inactive)
4,CC(=O)Oc1ccc(C(c2ccc(OC(C)=O)cc2)c2ccccn2)cc1,-17.8% (inactive)
5,C/C=C/c1ccc(OC)cc1,15.6% (inactive)
6,CC1=C(C(=O)OC(C)C)C(c2cccc([N+](=O)[O-])c2)C(C(=O)OC2CN(C(c3ccccc3)c3ccccc3)C2)=C(N)N1 (configuration not stated),4.49% (inactive)
7,CCCCC(=O)O[C@]1(C(=O)CO)CC[C@H]2[C@@H]3CCC4=CC(=O)CC[C@]4(C)[C@H]3[C@@H](O)C[C@@]21C,3.32% (inactive)
8,O=c1[nH]c(=O)n([C@H]2C[C@H](O)[C@@H](CO)O2)cc1C(F)(F)F,9.01% (inactive)
9,C[C@H]1[C@H](NC(=O)/C(=N/OC(C)(C)C(=O)O)c2csc(N)n2)C(=O)N1S(=O)(=O)O (stereo in doubt),1.18% (inactive)
10,CN(C(=O)CN(CCO)CC(=O)N(C)C(C)(C)Cc1ccccc1)C(C)(C)Cc1ccccc1,24.6% (inactive)
11,C[C@]12C=CC(=O)C=C1[C@@H](F)C[C@@H]1[C@@H]2[C@@H](O)C[C@@]2(C)[C@H]1CC[C@]2(O)C(=O)CO,11.2% (inactive)
12,Cc1c(C)n(CCN(C)C)c2ccc(C(=O)OCCN(C)C)cc12,-5.2% (inactive)
13,Nc1ccc(/C=C/c2ccc(N)cc2S(=O)(=O)O)c(S(=O)(=O)O)c1,11.7% [at 0.575 µM] (inactive)
14,COc1cc(-c2ccc(=O)[nH]n2)ccc1OC(F)F,-5.79% (inactive)
15,CCCC(=O)O[C@]1(C(=O)CO)CC[C@H]2[C@@H]3CCC4=CC(=O)CC[C@]4(C)[C@H]3[C@@H](O)C[C@@]21C,1.47% (inactive)
16,CCCCCCCCCCCCCCNCCO,46.9% (inactive)
17,C[n+]1c2cc(N)ccc2cc2ccc(N)cc21 (tested in a mixture with another compound),-12.5% (inactive)
18,C[C@]12CCC(=O)C=C1CC[C@H]1[C@@H]3CC[C@](O)(C(=O)CO)[C@@]3(C)C[C@H](O)[C@@]12F,14.3% (inactive)
